Laboratory results taken from PubChem BioAssay.
The source made the active and inactive calls. Unless noted, no rule for the calls is given here.

Columns and labels:
[1] = anti-His antibody binders, primary screen, artefact control for SMM control protein annotation, biochemical, small-molecule microarray, 635 nm fluorescence (AID 1128); details: anti-His Alexa647 antibody binding, higher = more signal;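 also: score merges feature fluorescence with signal-to-noise for each printed compound spot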
[2] = test system: Human papillomavirus type 1a E7 protein (residues 1-88); assay: HPV1a E7 small-molecule binders, primary screen, biochemical, small-molecule microarray, residues 1-88, 635 nm (AID 1129); details: small-molecule microarray binding, fluorescence 635 nm; higher = more signal
[3] = molecular target: Focal adhesion kinase 1 (Homo sapiens) (UniProt Q05397); assay: small-molecule microarray binders of FAK, primary screen, biochemical, 635/667 nm fluorescence, BSA, DTT (AID 1130); details: PTK2 binding, 635 nm fluorescence, higher = more signal;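 also: composite of spot emission at 667 nm and signal to noise over triplicate slides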
Chain of Focal adhesion kinase 1 (Homo sapiens) (Q05397 whole entry, looked up): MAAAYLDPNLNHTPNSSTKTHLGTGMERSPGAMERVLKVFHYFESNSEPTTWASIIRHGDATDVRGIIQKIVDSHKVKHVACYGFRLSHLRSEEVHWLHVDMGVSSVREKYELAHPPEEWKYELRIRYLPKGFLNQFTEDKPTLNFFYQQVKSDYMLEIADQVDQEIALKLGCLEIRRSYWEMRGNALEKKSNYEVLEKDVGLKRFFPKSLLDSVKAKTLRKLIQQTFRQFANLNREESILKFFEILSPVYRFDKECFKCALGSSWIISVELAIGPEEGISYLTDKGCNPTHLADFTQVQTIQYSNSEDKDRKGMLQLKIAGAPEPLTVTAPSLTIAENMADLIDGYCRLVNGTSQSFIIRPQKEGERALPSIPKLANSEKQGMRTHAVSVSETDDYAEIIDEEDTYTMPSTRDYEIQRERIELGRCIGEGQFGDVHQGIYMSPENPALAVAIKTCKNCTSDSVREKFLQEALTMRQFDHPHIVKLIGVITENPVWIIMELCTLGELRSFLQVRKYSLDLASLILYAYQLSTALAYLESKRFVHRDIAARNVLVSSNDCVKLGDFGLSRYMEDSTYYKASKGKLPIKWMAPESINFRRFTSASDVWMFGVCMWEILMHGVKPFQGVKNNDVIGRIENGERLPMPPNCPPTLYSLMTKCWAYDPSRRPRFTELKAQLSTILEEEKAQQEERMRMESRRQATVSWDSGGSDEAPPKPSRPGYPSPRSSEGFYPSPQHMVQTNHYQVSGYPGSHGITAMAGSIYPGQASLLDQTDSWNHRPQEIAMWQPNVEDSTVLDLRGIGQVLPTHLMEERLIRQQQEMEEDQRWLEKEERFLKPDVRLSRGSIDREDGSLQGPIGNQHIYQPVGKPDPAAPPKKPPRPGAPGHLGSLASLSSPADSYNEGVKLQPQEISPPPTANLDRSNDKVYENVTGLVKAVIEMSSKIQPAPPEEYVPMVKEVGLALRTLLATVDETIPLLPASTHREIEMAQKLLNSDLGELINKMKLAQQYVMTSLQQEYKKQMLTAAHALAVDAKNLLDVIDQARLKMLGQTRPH

[4] = test system: Fibrinogen (Alexa647-labelled); assay: fibrinogen binders on compound microarrays, profiling panel, artefact control for SMM control-protein annotation, biochemical, small-molecule microarray, 635/667 nm fluorescence (AID 1131); details: fibrinogen-A647 binding fluorescence, higher = more signal;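 also: z-score merges 667 nm fluorescence with per-spot signal-to-noise over triplicate slides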
[5] = molecular target: Follistatin (Homo sapiens) (UniProt P19883); assay: follistatin binders on small-molecule microarrays, primary screen, biochemical, small-molecule microarray, 635/667 nm fluorescence (AID 1132); details: FST binding, 635 nm fluorescence, higher = more signal
Chain of Follistatin (Homo sapiens) (P19883 whole entry, looked up): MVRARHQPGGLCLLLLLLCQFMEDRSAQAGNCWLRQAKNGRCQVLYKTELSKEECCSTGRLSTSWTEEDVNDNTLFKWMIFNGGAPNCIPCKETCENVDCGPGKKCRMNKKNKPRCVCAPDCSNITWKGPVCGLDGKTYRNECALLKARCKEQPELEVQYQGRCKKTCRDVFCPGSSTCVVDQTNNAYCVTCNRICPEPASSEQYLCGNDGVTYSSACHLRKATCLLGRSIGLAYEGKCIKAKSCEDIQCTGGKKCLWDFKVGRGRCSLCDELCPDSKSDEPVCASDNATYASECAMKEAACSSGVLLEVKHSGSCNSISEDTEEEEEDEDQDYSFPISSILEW

[6] = molecular target: Fibroblast growth factor 2 (Homo sapiens) (UniProt P09038); assay: FGF2 binders on small-molecule microarrays, primary screen, biochemical, small-molecule microarray, 635/667 nm fluorescence (AID 1133); details: small-molecule microarray binding, FGF2, fluorescence 635/667; higher = more signal
Chain of Fibroblast growth factor 2 (Homo sapiens) (P09038 whole entry, looked up): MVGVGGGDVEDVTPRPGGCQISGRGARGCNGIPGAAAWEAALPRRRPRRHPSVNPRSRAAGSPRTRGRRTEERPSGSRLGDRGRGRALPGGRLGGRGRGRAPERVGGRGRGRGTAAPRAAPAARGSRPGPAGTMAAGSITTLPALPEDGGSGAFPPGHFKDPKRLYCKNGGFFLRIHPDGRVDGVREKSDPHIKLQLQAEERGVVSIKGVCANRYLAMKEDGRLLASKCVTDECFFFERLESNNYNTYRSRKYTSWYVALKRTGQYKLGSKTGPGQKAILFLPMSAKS

[7] = mitochondrial membrane potential change in A549 cells, profiling panel, cell-based, JC-1 fluorescence, basal, 24 h, 100 nL (AID 1138); details: higher = more signal;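 also: A549 lung adenocarcinoma cells under basal conditions with no added stimulus; test concentration not given here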
[8] = test system: Lefty1; assay: Lefty1 binders on small-molecule microarrays, primary screen, biochemical, small-molecule microarray, 635/667 nm fluorescence (AID 1139); details: small-molecule microarray binding, fluorescence 635/667; higher = more signal
[9] = test system: wheat germ agglutinin (Triticum aestivum), Alexa647-labelled; assay: wheat germ agglutinin binders on compound microarrays, profiling panel, artefact control for SMM control-protein annotation, biochemical, small-molecule microarray, 635/667 nm fluorescence (AID 1140); details: WGA-A647 binding, 635 nm fluorescence, higher = more signal;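 also: score merges 667 nm feature emission with signal to noise over triplicate slides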
[10] = molecular target: Luciferin 4-monooxygenase (Photinus pyralis) (UniProt P08659); assay: firefly luciferase enzyme inhibitors, primary screen, biochemical, luminescence, purified enzyme, 2006 set (AID 1141); details: SteadyGlo luminescence, 30 min, higher = more signal, called active from +8 up or from −8 down;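 also: cell-free assay with purified firefly luciferase at 100 ng per well in PBS; test concentration not given here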
Chain of Luciferin 4-monooxygenase (Photinus pyralis) (P08659 whole entry, looked up): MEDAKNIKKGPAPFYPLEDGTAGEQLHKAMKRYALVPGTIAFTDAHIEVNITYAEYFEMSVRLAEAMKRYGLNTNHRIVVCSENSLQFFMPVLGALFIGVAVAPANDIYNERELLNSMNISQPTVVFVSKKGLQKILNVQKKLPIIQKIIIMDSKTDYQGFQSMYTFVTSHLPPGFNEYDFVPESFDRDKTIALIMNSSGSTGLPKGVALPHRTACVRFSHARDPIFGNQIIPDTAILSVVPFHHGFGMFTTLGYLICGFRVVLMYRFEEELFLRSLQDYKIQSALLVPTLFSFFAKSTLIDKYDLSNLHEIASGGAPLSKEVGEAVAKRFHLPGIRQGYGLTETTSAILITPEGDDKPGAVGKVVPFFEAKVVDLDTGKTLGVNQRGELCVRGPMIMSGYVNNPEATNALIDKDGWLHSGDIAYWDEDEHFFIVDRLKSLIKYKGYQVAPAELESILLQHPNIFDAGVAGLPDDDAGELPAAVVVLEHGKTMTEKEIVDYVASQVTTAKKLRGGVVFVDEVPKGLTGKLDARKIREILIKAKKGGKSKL

[11] = test system: Wnt5a (protein binding on small-molecule microarray); assay: Wnt5a binders on small-molecule microarray, primary screen, biophysical, 635/667 nm fluorescence (AID 1142); details: 635 nm fluorescence, higher = more signal;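 also: fluorescence read at 667 nm with signal to noise per printed feature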
[12] = cell viability in Huh7 cells, primary screen, cytotoxicity control for HCV replication inhibitor project, CellTiter-Glo luminescence, basal, 48 h (AID 1143); details: Huh7 HCV replicon, higher = more signal, called active from +8 up or from −8 down;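 also: Huh7 hepatoma cells carrying a hepatitis C replication reporter with no stimulus; test concentration not given here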
[13] = P. aeruginosa biofilm formation inhibitors, primary screen, PAO1 strain, BacTiter-Glo luminescence, LB-PBS (AID 1144); details: 12 h, higher = more signal
[14] = CREB reporter modulators without forskolin, primary screen, cell-based, PC12, CRE-LacZ reporter, unstimulated (AID 1145); details: no forskolin, luminescence, 4.5 h, higher = more signal, called active from +8 up or from −8 down
[15] = CREB reporter modulators under forskolin, primary screen, cell-based, PC12, CRE-LacZ reporter, forskolin-stimulated (AID 1146); details: luminescence, 4.5 h, higher = more signal, called active from +8 up or from −8 down;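 also: PC12 cells with 6xCRE LacZ reporter stimulated by forskolin 10 µM; beta-galactosidase reporter signal reflecting CREB driven transcription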
[16] = molecular target: Streptavidin (Streptomyces avidinii) (UniProt P22629); assay: streptavidin binders on small-molecule microarray, primary screen, artefact control for SMM compound annotation, biophysical, 635/667 nm fluorescence (AID 1147); details: streptavidin binding, higher = more signal;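 also: signal reflects streptavidin binding to arrayed compounds as a control protein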
Chain of Streptavidin (Streptomyces avidinii) (P22629 whole entry, looked up): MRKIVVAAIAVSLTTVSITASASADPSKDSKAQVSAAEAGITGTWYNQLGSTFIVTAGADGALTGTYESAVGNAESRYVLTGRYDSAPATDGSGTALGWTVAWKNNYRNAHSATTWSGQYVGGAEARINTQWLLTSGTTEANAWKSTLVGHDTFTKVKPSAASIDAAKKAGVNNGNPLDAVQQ

[17] = small-molecule binders of probe aInhba, primary screen, biochemical, small-molecule microarray, 635/667 nm fluorescence (AID 1148); details: higher = more signal;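 also: score merges 667nm spot fluorescence with signal-to-noise for antibody binding to printed compounds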
[18] = molecular target: Torsin-1A (Homo sapiens) (UniProt O14656); assay: torsin A binders from cell lysate, primary screen, small-molecule microarray, wild-type, 635/667 nm (AID 1149); details: COS7 hTOR1A-WT lysate, 635 nm fluorescence, higher = more signal
Chain of Torsin-1A (Homo sapiens) (O14656 whole entry, looked up): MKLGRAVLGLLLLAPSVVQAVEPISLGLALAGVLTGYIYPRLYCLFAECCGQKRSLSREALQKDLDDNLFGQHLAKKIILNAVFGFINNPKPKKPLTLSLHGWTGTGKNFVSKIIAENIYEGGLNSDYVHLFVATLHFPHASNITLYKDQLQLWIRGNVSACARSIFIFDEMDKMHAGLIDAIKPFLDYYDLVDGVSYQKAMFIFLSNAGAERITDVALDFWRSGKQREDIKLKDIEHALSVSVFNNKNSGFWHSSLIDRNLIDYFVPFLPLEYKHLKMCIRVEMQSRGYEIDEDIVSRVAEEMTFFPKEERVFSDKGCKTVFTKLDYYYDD

[19] = molecular target: Torsin-1A (Homo sapiens) (UniProt O14656); assay: small-molecule binders of mutant TOR1A in lysate, primary screen, cell lysate, small-molecule microarray, COS7 lysate, 635/667 nm fluorescence (AID 1150); details: COS7 hTOR1A mutant lysate, 635 nm fluorescence, higher = more signal;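 also: score pools 667 nm emission and signal to noise measuring lysate protein binding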
[20] = test system: Sonic hedgehog protein (Shh); assay: small-molecule binders of Shh protein, primary screen, biochemical, small-molecule microarray, 635/667 nm fluorescence (AID 1151); details: small-molecule microarray binding, 635 nm fluorescence; higher = more signal;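 also: Shh protein binding to compounds spotted on small-molecule microarray slides; score combines spot fluorescence intensity with signal-to-noise across triplicate slides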

Row | Structure (SMILES) | composite z-score [1] | composite z-score [2] | composite z-score [3] | composite z-score [4] | composite z-score [5] | composite z-score [6] | z-score [7] | composite z-score [8] | composite z-score [9] | z-score [10] | composite z-score [11] | z-score [12] | z-score [13] | z-score [14] | z-score [15] | composite z-score [16] | composite z-score [17] | composite z-score [18] | composite z-score [19] | composite z-score [20]
1 | CCCNC(=O)OC[C@H]1O[C@H](CCON=CC[C@@H]2C=C[C@H](OC(C)=O)[C@@H](COC(C)=O)O2)C=C[C@@H]1Oc1ccc(OC)cc1 | 0.731 | 0.535 | 0.474 | 0.733 | 0.461 | 0.693 | -1.16 | 0.561 | 0.462 | 0.985 (inactive) | 0.371 | 0.0377 (inactive) | 0.348 (inactive) | 0.345 (inactive) | 0.391 (inactive) | 0.0822 | -0.128 | -0.475 | 0.0275 | 0.535
2 | CC(=O)OC[C@H]1O[C@H](CC=NOC[C@@H](C)[C@H](OCc2ccccc2)C(C)C)C=C[C@@H]1OC(C)=O | -1.2 | 0.284 | -0.351 | -0.344 | 0.264 | 0.155 | -1.02 | 0.752 | -0.21 | 1.34 (inactive) | -0.0373 | -0.23 (inactive) | -0.369 (inactive) | 2.04 (inactive) | 0.494 (inactive) | -0.0152 | -0.0504 | -0.0387 | 0.0881 | 0.583
3 | O=C1CCCC=C1C(O)CCOCc1ccccc1 (stereo not given) | -0.467 | -0.406 | -0.0626 | -1 | 0.112 | 0.102 | -0.758 | 0.484 | -0.123 | -0.0361 (inactive) | -0.0912 | 0.056 (inactive) | 0.964 (inactive) | 0.11 (inactive) | 0.0483 (inactive) | 0.787 | -0.2 | 0.728 | 0.0645 | 0.307
4 | CC(C)(C)OC(=O)CC[C@]1(C(N)=O)COC(c2ccc(OCCCO)cc2)=N1 | 1.3 | 0.804 | -0.0765 | 0.29 | 1.1 | 1.13 | -0.437 | -1.08 | 0.43 | -0.0436 (inactive) | 0.681 | 0.0853 (inactive) | 0.361 (inactive) | -0.585 (inactive) | -0.438 (inactive) | 0.248 | 0.923 | 0.833 | 0.493 | -0.769
5 | COC(=O)[C@]1(CO)N=C(c2ccc(OCCCO)cc2)O[C@@H]1c1ccccc1N=[N+]=[N-] | 1.3 | 0.541 | -0.277 | 0.633 | 1.43 | 1.6 | 0.299 | 0.83 | -0.119 | -1.64 (inactive) | 0.421 | 0.159 (inactive) | 0.393 (inactive) | -0.609 (inactive) | -0.736 (inactive) | -0.435 | 0.0646 | 1.85 | 1.9 | 2.05
6 | CC(C)(C)N1C(=O)[C@H]2[C@H]3[C@H](O)[C@H](O)CC(=NO[C@@H]4O[C@H](CO)[C@@H](O)[C@H](O)[C@H]4O)[C@@H]3CC[C@H]2C1=O | 1.14 | 1.08 | 1.04 | 0.747 | 1.09 | 0.762 | -0.0208 | 1.13 | 0.398 | 0.0997 (inactive) | 0.324 | -2.45 (inactive) | 0.0108 (inactive) | 0.518 (inactive) | 0.217 (inactive) | -0.223 | 0.0051 | 0.217 | 0.254 | 1.53
7 | CC(=O)OC[C@H]1O[C@@H](ON=C[C@@H](C)[C@H](OCc2ccccc2)C(C)C)[C@H](OC(C)=O)[C@@H](OC(C)=O)[C@@H]1OC(C)=O | 0.133 | -0.19 | -0.0838 | -0.562 | -1 | 0.225 | 1.32 | -0.207 | -0.0716 | 0.0242 (inactive) | 0.235 | 0.558 (inactive) | -0.379 (inactive) | 2.19 (inactive) | 0.1 (inactive) | -0.173 | 0.157 | 1.68 | 0.958 | -0.925
8 | CC(C)CN1CCc2nc(-c3ccccc3)c3c(c2CC1)CO[C@@H](C)C3 | 0.21 | 0.103 | 0.101 | 0.418 | 0.587 | 0.478 | 0.186 | 0.435 | 0.22 | -0.227 (inactive) | 0.134 | -0.388 (inactive) | -0.705 (inactive) | 0.738 (inactive) | -1.26 (inactive) | -0.2 | 0.255 | 0.531 | 0.954 | 1.53
9 | Cc1cc2c(c(=O)o1)[C@H](O)[C@H]1O[C@H]1C2=O | -0.633 | -1.07 | -0.21 | -0.236 | 0.429 | 0.126 | -1.23 | -0.32 | -0.137 | -0.0074 (inactive) | -0.218 | -2.97 (inactive) | 1.6 (inactive) | -1.06 (inactive) | 2.18 (inactive) | 0.0061 | -0.209 | 0.284 | 0.46 | 1.5
10 | COC(=O)[C@@H]1CC[C@H](C)[C@@H](c2ccc(C)cc2)N1C(=O)c1ccc(C=NOC(C)CN2CCCCc3nc(C)c(C)cc32)cc1 (stereo not given in full) | 0.444 | -0.732 | 0.0369 | 0.469 | 0.114 | 0.222 | 2.32 | 0.847 | 0.0329 | 0.662 (inactive) | 0.595 | -3.62 (inactive) | -0.356 (inactive) | 1.81 (inactive) | 1 (inactive) | 0.48 | -0.0791 | -0.269 | -0.332 | 0.328
11 | CO[C@H]1COC(=O)[C@@H]2CCCN2C(=O)CC=C[C@@H](C)[C@H](OC)COC(=O)CC=C[C@@H]1C | -0.287 | -0.52 | -0.0405 | -0.624 | 1.36 | 1.21 | 1.59 | 1.62 | -0.705 | -1.87 (inactive) | 0.191 | -1.32 (inactive) | -1.11 (inactive) | 2.42 (inactive) | 0.104 (inactive) | -0.689 | -0.0858 | 1.49 | 1.27 | 1.98
